Results reported in PubChem BioAssay (EPA / NIEHS).
Results filed as inconclusive are left out. Active and inactive are the calls of the source. The calls were made as follows, unless noted: active = hit-call score of the fitted dose curve at least 0.9, where 1 is the maximum; inactive = score below 0.9.

Legend:
[1] = target: human Vitamin D Receptor (VDR), VDR (gene 7421) (UniProt P11473); experiment: ATG_VDR_TRANS: Attagene TRANS-FACTORIAL HepG2 Assay for human Vitamin D Receptor (VDR) (AID 2283022; active = hit-call score of the fitted dose curve at least 0.9, where 1 is the maximum)
Summary of the method: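 Fluorescence of labelled reporter cDNA fragments, resolved by capillary electrophoresis, gives mRNA induction after 24 h treatment of HepG2 cells carrying transfected Gal4-fusion reporter units. Activity is fitted in the positive direction with DMSO as baseline.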

[2] = BSK_3C_SRB: Viability Assessment in the BioMAP Diversity Plus: 3C Assay (AID 2283023); settings: primary human endothelial cells (HUVEC);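 also: fitted both ways against DMSO so a hit may be signal rise or drop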
Summary of the method: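 Cells were dosed with chemical, cultured 24 h, fixed with 10% TCA, stained with 0.1% SRB and read at 560 nm. Human umbilical vein endothelium was used; DMSO served as negative control and baseline.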

[3] = read-out: Matrix Metallopeptidase 1 (MMP1), MMP1 (gene 4312); experiment: BSK_BE3C_MMP1: BioMAP Diversity Plus: BE3C Assay for Matrix Metallopeptidase 1 (MMP1) Biomarker Activity (AID 2283024); settings: primary human bronchial epithelial cells; actives raise or lower the signal
Summary of the method: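 Human bronchial epithelial cells (BE3C system) exposed to compound for 24 h; MMP1 then quantified by ELISA. Activity was fitted in both directions relative to DMSO.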

[4] = BSK_3C_Vis: BioMAP Diversity Plus: 3C Assay for Morphology Visualization (AID 2283025); settings: primary human endothelial cells (HUVEC);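 also: fitted both ways so gain or loss versus DMSO counts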
Summary of the method: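 Chemicals were added to primary human umbilical vein endothelium, cells were incubated 24 h, and morphology was then visualized by light microscopy. Gain or loss of signal was fitted bidirectionally relative to DMSO.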

[5] = read-out: Pselectin, SELP (gene 6403); experiment: BSK_4H_Pselectin: BioMAP Diversity Plus: 4H Assay for Pselectin Biomarker Activity (AID 2283026); settings: primary human endothelial cells (HUVEC); actives raise or lower the signal
Summary of the method: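 ELISA read-out of P-selectin on human umbilical vein endothelium after 24 h of dosing. Values derive from bidirectional fitting relative to DMSO. Parallel SRB protein staining flagged overt cytotoxicity.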

[6] = BSK_BE3C_SRB: Viability Assessment in the BioMAP Diversity Plus: BE3C Assay (AID 2283028); settings: primary human bronchial epithelial cells
Summary of the method: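 Overt cytotoxicity was assessed as total protein in confluent human primary bronchial epithelial cultures 24 h after chemical addition, using 0.1% sulforhodamine B staining read at 560 nm.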

[7] = read-out: Thrombomodulin, THBD (gene 7056); experiment: BSK_3C_Thrombomodulin: BioMAP Diversity Plus: 3C Assay for Thrombomodulin Biomarker Activity (AID 2283029); settings: primary human endothelial cells (HUVEC); actives raise or lower the signal
Summary of the method: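 Read-out is ELISA of thrombomodulin on human umbilical vein endothelium 24 h after chemical dosing. Gain or loss of signal is scored relative to DMSO. Overt cytotoxicity is checked in parallel cultures by sulforhodamine B staining.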

[8] = read-out: Urokinase-type plasminogen activator receptor (uPAR), PLAUR (gene 5329); experiment: BSK_4H_uPAR: BioMAP Diversity Plus: 4H Assay for Urokinase-type plasminogen activator receptor (uPAR) Biomarker Activity (AID 2283030); settings: primary human endothelial cells (HUVEC); actives raise or lower the signal
Summary of the method: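 Chemicals are dosed onto human vascular endothelial primary cells (umbilical vein). After 24 h, uPAR is read by ELISA. Gain or loss of signal is fitted relative to DMSO.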

[9] = read-out: Vascular endothelial growth factor receptor 2 (Homo sapiens) (UniProt P35968); experiment: BSK_4H_VEGFRII: BioMAP Diversity Plus: 4H Assay for Vascular endothelial growth factor receptor 2 (VEGFR2) Biomarker Activity (AID 2283031); settings: primary human endothelial cells (HUVEC); actives raise or lower the signal;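 as to AC50: cell-surface VEGFR2 protein level quantified by ELISA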
Summary of the method: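 VEGFRII levels on human vascular endothelial primary cells were determined by ELISA at 24 hours post-dosing, with gain- or loss-of-signal fitted against DMSO controls.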

[10] = read-out: Human Leukocyte Antigen - DR isotype (HLADR), HLA-DRA (gene 3122); experiment: BSK_BE3C_HLADR: BioMAP Diversity Plus: BE3C Assay for Human Leukocyte Antigen - DR isotype (HLADR) Biomarker Activity (AID 2283032); settings: primary human bronchial epithelial cells; actives raise or lower the signal
Summary of the method: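 ELISA read-out of HLA-DR on human lung bronchial epithelial primary cells, measured 24 h post-dosing. Both increases and decreases were scored relative to DMSO vehicle.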

[11] = read-out: Vascular cell adhesion molecule 1 (VCAM1), VCAM1 (gene 7412); experiment: BSK_4H_VCAM1: BioMAP Diversity Plus: 4H Assay for Vascular cell adhesion molecule 1 (VCAM1) Biomarker Activity (AID 2283033); settings: primary human endothelial cells (HUVEC); actives raise or lower the signal
Summary of the method: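 ELISA read-out of VCAM-1 on human umbilical vein endothelium 24 hours after chemical dosing; gain or loss of signal was fitted relative to DMSO, with sulforhodamine B staining of parallel cultures flagging overt cytotoxicity.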

[12] = read-out: Interferon-gamma inducible Protein 10 (IP10), CXCL10 (gene 3627); experiment: BSK_BE3C_IP10: BioMAP Diversity Plus: BE3C Assay for Interferon-gamma inducible Protein 10 (IP10) Biomarker Activity (AID 2283034); settings: primary human bronchial epithelial cells; actives raise or lower the signal
Summary of the method: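 Chemical is dosed onto human lung bronchial epithelial primary cells, cultures are incubated 24 h, and IP-10 is then quantified by ELISA. Gain or loss of signal is fitted in both directions relative to DMSO.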

[13] = read-out: Monokine induced gamma interferon (MIG), CXCL9 (gene 4283); experiment: BSK_BE3C_MIG: BioMAP Diversity Plus: BE3C Assay for Monokine induced gamma interferon (MIG) Biomarker Activity (AID 2283035); settings: primary human bronchial epithelial cells; actives raise or lower the signal;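 also: MIG protein measured by ELISA in BE3C cultures after 24 h of dosing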
Summary of the method: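 ELISA read-out of MIG in human lung bronchial epithelial primary cultures, 24 h post-dosing. Bidirectional curve fit vs DMSO baseline.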

[14] = read-out: Transforming growth factor beta 1 (TGFb1), TGFB1 (gene 7040); experiment: BSK_BE3C_TGFb1: BioMAP Diversity Plus: BE3C Assay for Transforming growth factor beta 1 (TGFb1) Biomarker Activity (AID 2283036;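 also: TGF-b1 protein level measured by ELISA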); settings: primary human bronchial epithelial cells; actives raise or lower the signal
Summary of the method: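 Primary human lung bronchial epithelial cells; compound exposure 24 h; TGF-b1 by ELISA; bidirectional fit, DMSO baseline. Parallel SRB total-protein staining for cytotoxicity.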

[15] = read-out: Plasminogen activator inhibitor-1 (PAI1), SERPINE1 (gene 5054); experiment: BSK_BE3C_PAI1: BioMAP Diversity Plus: BE3C Assay for Plasminogen activator inhibitor-1 (PAI1) Biomarker Activity (AID 2283037); settings: primary human bronchial epithelial cells; actives raise or lower the signal
Summary of the method: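 Primary human lung bronchial epithelial cells; chemical dosing; 24 h; PAI-1 measured by ELISA; bidirectional fit referenced to DMSO as negative control.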

[16] = read-out: urokinase plasminogen activator (uPA), PLAU (gene 5328); experiment: BSK_BE3C_uPA: BioMAP Diversity Plus: BE3C Assay for urokinase plasminogen activator (uPA) Biomarker Activity (AID 2283038); settings: primary human bronchial epithelial cells; actives raise or lower the signal;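 also: uPA protein level quantified by ELISA in cell cultures; uPA read one day after compound addition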
Summary of the method: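 Measured by ELISA: uPA from human primary bronchial epithelial cells 24 h after chemical treatment. Values derive from bidirectional curve fitting with DMSO serving as negative control. Total protein by SRB staining in parallel wells flagged overt cytotoxicity.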

[17] = read-out: Urokinase-type plasminogen activator receptor (uPAR), PLAUR (gene 5329); experiment: BSK_BE3C_uPAR: BioMAP Diversity Plus: BE3C Assay for Urokinase-type plasminogen activator receptor (uPAR) Biomarker Activity (AID 2283039); settings: primary human bronchial epithelial cells; actives raise or lower the signal;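 also: uPAR protein level measured by ELISA on the cells; cells exposed to compound for one day before measurement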
Summary of the method: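 Human bronchial epithelial primary cells; chemical exposure 24 h; uPAR by ELISA; bidirectional fit vs DMSO control.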

[18] = read-out: Interleukin-6 (IL6), IL6 (gene 3569); experiment: BSK_CASM3C_IL6: BioMAP Diversity Plus: CASM3C Assay for Interleukin-6 (IL6) Biomarker Activity for (AID 2283040); settings: primary human coronary artery smooth muscle cells; actives raise or lower the signal
[19] = read-out: Tissue plasminogen activator (tPA), PLAT (gene 5327); experiment: BSK_BE3C_tPA: BioMAP Diversity Plus: BE3C Assay for Tissue plasminogen activator (tPA) Biomarker Activity (AID 2283041); settings: primary human bronchial epithelial cells; actives raise or lower the signal
Summary of the method: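 Primary human lung bronchial epithelial cultures receive test chemical; after 24 h, tPA is quantified by ELISA, and gain or loss of signal is fitted bidirectionally relative to DMSO baseline.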

[20] = BSK_4H_SRB: Viability Assessment in the BioMAP Diversity Plus: 4H Assay (AID 2283027); settings: primary human endothelial cells (HUVEC);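 also: cells exposed to compound for 24 h before staining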
Summary of the method: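 Human umbilical vein endothelial cells were dosed with chemical and, after 24 h, fixed with 10% TCA, stained with 0.1% sulforhodamine B, and read at 560 nm to give total protein as a cytotoxicity measure. Bidirectional fitting relative to DMSO control.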

Measured: AC50

Sequence of human Vitamin D Receptor (VDR), VDR (gene 7421) (P11473 whole entry, looked up, the tested form may be a part): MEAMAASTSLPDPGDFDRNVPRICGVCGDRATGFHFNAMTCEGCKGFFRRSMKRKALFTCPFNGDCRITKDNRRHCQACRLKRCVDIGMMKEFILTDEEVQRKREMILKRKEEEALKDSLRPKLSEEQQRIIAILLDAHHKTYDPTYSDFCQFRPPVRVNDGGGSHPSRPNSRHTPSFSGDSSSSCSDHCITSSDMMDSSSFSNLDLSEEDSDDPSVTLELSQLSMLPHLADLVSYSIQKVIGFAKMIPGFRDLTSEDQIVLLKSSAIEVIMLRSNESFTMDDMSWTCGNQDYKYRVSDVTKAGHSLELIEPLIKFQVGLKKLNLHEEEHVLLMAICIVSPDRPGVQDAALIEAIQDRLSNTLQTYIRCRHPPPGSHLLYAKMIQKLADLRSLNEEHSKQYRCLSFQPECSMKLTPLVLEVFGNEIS

Cc1cccc(C)c1O
inactive: [1] | [2] | [3] | [4] | [5] | [6] | [7] | [8] | [9] | [10] | [11] | [12] | [13] | [14] | [15] | [16] | [17] | [18] | [19]

CCCCCCCCCCO
inactive: [1] | [2] | [3] | [4] | [5] | [6] | [7] | [8] | [9] | [10] | [11] | [12] | [13] | [15] | [16] | [18] | [19]

COc1ccc2c(c1)c(CC(=O)O)c(C)n2C(=O)c1ccc(Cl)cc1
inactive: [1] | [2] | [5] | [6] | [7] | [8] | [9] | [10] | [11] | [12] | [13] | [14] | [15] | [16] | [17] | [18] | [19]
active: [3] 7.79 µM

CC(C)(C)c1cc(O)c(C(C)(C)C)cc1O
active: [1] 61.2 µM | [5] 5.24 µM | [8] 4.17 µM | [9] 1.02 µM | [11] 6.44 µM | [19] 15.7 µM
inactive: [2] | [3] | [6] | [7] | [10] | [12] | [13] | [15] | [16] | [17] | [18]

Cc1c(C(=O)O)c(O)cc2c1C(=O)c1c(O)c([C@@H]3O[C@H](CO)[C@@H](O)[C@H](O)[C@H]3O)c(O)c(O)c1C2=O
inactive: [1] | [2] | [3] | [5] | [6] | [7] | [8] | [9] | [10] | [11] | [12] | [13] | [14] | [15] | [16] | [18] | [19]

Cc1ccc(N(C)C)cc1
inactive: [1] | [2] | [3] | [5] | [6] | [7] | [8] | [9] | [10] | [11] | [12] | [13] | [15] | [16] | [17] | [18] | [19]

Cc1ccc(C(C)C)c(O)c1
inactive: [2] | [3] | [4] | [5] | [20] | [6] | [7] | [8] | [9] | [10] | [11] | [12] | [13] | [14] | [15] | [16] | [18] | [19]

NCCO
inactive: [2] | [3] | [4] | [5] | [20] | [6] | [7] | [8] | [9] | [10] | [11] | [12] | [13] | [15] | [16] | [17] | [18] | [19]

CCCCCCOCCO
inactive: [1] | [2] | [3] | [5] | [20] | [6] | [7] | [8] | [9] | [10] | [11] | [12] | [13] | [14] | [15] | [16] | [18] | [19]

Oc1ccc2c(c1)OC[C@@H](N1CCC(O)(c3ccc(F)cc3)CC1)[C@H]2O
inactive: [2] | [3] | [4] | [5] | [20] | [6] | [7] | [8] | [9] | [10] | [11] | [12] | [13] | [15] | [16] | [17] | [18] | [19]

Nc1nc(N)c2nc(CNc3ccc(C(=O)N[C@@H](CCC(=O)O)C(=O)O)cc3)cnc2n1
inactive: [1] | [2] | [3] | [5] | [20] | [6] | [7] | [8] | [9] | [10] | [11] | [12] | [13] | [14] | [15] | [16] | [18] | [19]

C1CCC(SSC2CCCCC2)CC1
inactive: [1] | [2] | [3] | [5] | [6] | [7] | [8] | [9] | [10] | [12] | [13] | [14] | [15] | [16] | [17] | [18] | [19]
active: [11] 20 µM

CC(CO)OC(C)CO (configuration not stated) (tested in a mixture with another compound)
inactive: [1] | [2] | [3] | [5] | [6] | [7] | [8] | [9] | [10] | [11] | [12] | [13] | [15] | [16] | [18] | [19]

NC(=O)Cn1c(=O)cc(CCN2CCN(c3nccc4sccc34)CC2)c2ccc(F)cc21
active: [5] 3.25 µM | [8] 0.496 µM | [11] 7.88 µM
inactive: [1] | [3] | [4] | [6] | [7] | [9] | [10] | [12] | [13] | [14] | [15] | [16] | [17] | [18] | [19]
